TDP1 cell noCPT – qHTS for Inhibitors of human tyrosyl-DNA phosphodiesterase 1 (TDP1): qHTS in cells in absence of CPT; 420,000 tested, 15% active; Potency, µM (series often up to 46.2 µM), for the others: top-dose activity change, negative = growth inhibition, actives largely listed as inhibitors; DT40 Tdp1-/- hTDP1 cells, no CPT, ATP luminescence, 48 h; note: nearly all actives have a fitted effect of over 55% in size
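Compound effects on proliferation are scored in DT40 Tdp1-/-;hTDP1 cells in the absence of CPT. ATP levels (CellTiter-Glo luminescence) are recorded after a ≥48 hr, 37 °C incubation.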
Gal4-VP16 FLuc – VP16 counterscreen qHTS for inhibitors of ROR gamma transcriptional activity. Drosophila S2 Gal4-VP16 UAS-luciferase, luminescence, 20 h. Potency, µM (top dose mostly 53.6 µM), inactives show at the top dose activity, negative = inhibition, hits mostly inhibitors. 310,000 tested, 3.5% active;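 note: Gal4-VP16 expression switched on by copper sulfate through the metallothionein promoter; nearly all actives have a fitted effect of over 50% in size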
TDP1 cell CPT – qHTS for Inhibitors of human tyrosyl-DNA phosphodiesterase 1 (TDP1): qHTS in cells in presence of CPT | 420,000 tested, 12% active | Potency, µM (series often up to 46.2 µM), for inactives: at the highest dose activity change, negative = growth inhibition, usual class: inhibitors | AID 686979, 2013 | chicken DT40 Tdp1-/-;hTDP1 cells + 20 nM CPT, ATP luminescence, 48 h; note: nearly all actives have a fitted effect of over 55% in size
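Chicken DT40 Tdp1-/- cells stably complemented with human TDP1 were seeded at 400 cells/well in medium containing 20 nM camptothecin, exposed to pin-transferred compounds, and grown at 37 °C for at least 48 hr. Viability was read as ATP luminescence.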
RORg inh – qHTS for inhibitors of ROR gamma transcriptional activity | Nuclear receptor ROR-gamma (Mus musculus), P51450 | AID 2551, 2010 | Drosophila S2 Gal4-RORgamma UAS-luciferase reporter, 20 h | Potency, µM (top dose mostly 53.6 µM), inactives show at the highest dose activity change, negative = inhibition, usual class: inhibitors | 310,000 tested, 5.4% active; note: nearly all actives have a fitted effect of over 60% in size
Target sequence (P51450 whole entry, looked up, the tested form may be a part): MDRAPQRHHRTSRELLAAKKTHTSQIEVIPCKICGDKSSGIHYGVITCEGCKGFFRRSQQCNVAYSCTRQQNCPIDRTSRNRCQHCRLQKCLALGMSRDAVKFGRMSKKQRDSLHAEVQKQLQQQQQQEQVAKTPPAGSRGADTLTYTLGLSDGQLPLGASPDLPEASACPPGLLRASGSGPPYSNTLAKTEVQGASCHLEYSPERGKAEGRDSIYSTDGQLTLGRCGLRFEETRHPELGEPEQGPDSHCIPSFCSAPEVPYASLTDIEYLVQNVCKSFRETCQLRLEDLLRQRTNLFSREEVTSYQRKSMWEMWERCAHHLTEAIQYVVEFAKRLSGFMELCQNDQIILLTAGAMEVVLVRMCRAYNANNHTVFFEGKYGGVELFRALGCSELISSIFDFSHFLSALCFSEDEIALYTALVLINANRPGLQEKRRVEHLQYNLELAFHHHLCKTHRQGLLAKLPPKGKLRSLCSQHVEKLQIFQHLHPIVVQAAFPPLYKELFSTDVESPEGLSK
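Stable Schneider cell line, Gal4 DNA-binding domain fused to ROR gamma, UAS-luciferase. Cmpd 1 hr RT → CuSO4 700 uM final → 20 hr RT → luciferase reagent 10 min → luminescence.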
ALOX12 inh – Primary qHTS assay for inhibitors of human arachidonate 12S-lipoxygenase (ALOX12): Round 2. Potency, µM (titrated, usually from 108 µM), without a hit: at the highest dose activity change, negative = inhibition, usual class: inhibitors. 580,000 tested, 1.1% active. purified 12hLO, xylenol orange hydroperoxide absorbance. AID 1671190, 2021
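Purified human 12hLO at 150 nM in 25 mM Hepes, 0.01% Triton X-100, pH 7.0, preincubated 15 min at room temperature with compound. Reaction started with 40 uM arachidonic acid, 30 min at room temperature. Hydroperoxide measured by Fe-xylenol orange, 573/405 nm absorbance ratio.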
ELG1 repair inh – qHTS screen for small molecules that inhibit ELG1-dependent DNA repair in human embryonic kidney (HEK293T) cells expressing luciferase-tagged ELG1. HEK293T ELG1-luciferase reporter, luminescence, 16 h; DNA damage induced by 5-fluorouridine. Potency, µM (doses to about 46.1 µM), without a hit: at the top dose activity change, negative = inhibition, hits mostly inhibitors. 330,000 tested, 2.3% active; note: nearly all actives have a fitted effect of over 55% in size
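Overnight (16 hr) co-exposure of 2,000 cells/well to 5-fluorouridine and compound at 37 °C preceded detection. Luciferase was quantified via ONE-Glo luminescence; loss of signal denotes inhibition.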
The depositor's hits bear a star; i = inactive; u = inconclusive; x = no result shown; [ ] = dose if it differs, or a comment. Only some compounds are listed: those with a hit (about 15% of all), similar ones and a draw of the others. Calls come from the whole dose curve; as a rule, active = well fitted curve in the direction sought with a large enough effect; inconclusive = small, poorly fitted or top-dose-only effect, or another doubt; inactive = no such curve, though single readings can be large; an effect the other way counts as inactive or inconclusive. % is set by controls: 0 for no effect and ±100 for the full control effect; potency is the fitted concentration of half-maximal effect.

SMILES | TDP1 cell noCPT | Gal4-VP16 FLuc | TDP1 cell CPT | RORg inh | ALOX12 inh | ELG1 repair inh
COc1ccccc1CC(=O)Nc1ccc(-c2noc(COc3cccc(C)c3C)n2)cc1 | 13µM* | 9% | 18µM* | 13% | -10%[57.4 µM] | u
Cc1sc(-c2nc(-c3cccc(F)c3)no2)cc1S(=O)(=O)N1CCC(C)CC1 | x | x | x | x | 2% | x
Cc1c(C=O)c2ccccc2n1C | x | x | x | x | -29% | x
CC(=O)N1c2ccccc2C(=O)C1N(C)c1ccc(C)cc1 (stereo not drawn) | u | -34% | 2% | -36% | -19% | 0%
Cc1c(Cl)cccc1NC(=S)N1CCOCC1 | 20% | 1% | -20% | -31% | -1% | 19%
COc1ccccc1-n1cc(C(=O)c2cc(C)ccc2O)cc(C#N)c1=O | x | x | x | x | -21% | x
O=[N+]([O-])c1ccc(Sc2cc[n+]([O-])c3ccccc23)c([N+](=O)[O-])c1 | 2.1µM* | 18µM* | 2.6µM* | 11µM* | 178% | u
COc1ccc(C2CCc3cc4c(cc3C2=NO)OCO4)cc1OC (stereo not drawn) | 15µM* | x | u | x | -19% | x
CC(=O)N1c2ccc(S(=O)(=O)NCc3ccccc3Cl)cc2CC1C (stereo not drawn) | 7.3µM* | -3% | u | 22% | 2% | -10%
COc1ccc(OC)c(/C=C/C(=O)N2CCCc3ccccc32)c1 | u | -1% | -26% | 35% | -17% | u
COc1cc2c(C(=O)Nc3ccc4c(c3)OCO4)cn(CC(C)C)c(=O)c2cc1OC | x | -1% | x | -29% | x | 9.2µM*
COc1cccc(OCC(O)CN2CCN(C(c3ccccc3)c3ccccc3)CC2)c1 (stereo not drawn) | 13µM* | x | u | x | u | x
CCN(C(=O)Cn1c(=O)n(Cc2ccccc2)c(=O)c2ccccc21)c1cccc(C)c1 | u | 0% | -11% | 0% | -5% | -6%
CC1(C)Cc2ccccc2-c2nc(NCCCO)n(-c3ccccc3)c(=O)c21 | 15µM* | -8% | 23µM* | 21% | -25% | u
CN(C)c1ccc(C(=O)Nc2sc(Nc3ccccc3)nc2C(N)=O)cc1 | 7.3µM* | x | u | x | u | x
N/C(Cc1ccc([N+](=O)[O-])cc1)=N\OC(=O)c1ccc([N+](=O)[O-])cc1 | u | 9% | u | -16% | -1% | -6%
O=S(=O)(CCSc1nnnn1C1CC1)c1cc(Cl)ccc1Cl | x | x | x | x | -25% | x
Cc1ccccc1NC(=O)Nc1nc2ccc(S(C)(=O)=O)cc2s1 | -16% | -7% | 10% | 3% | -15% | u
Cc1ccc(S(=O)(=O)Cc2ccc(C(=O)N3CCN(Cc4ccccc4)CC3)o2)cc1 | x | 7% | x | 4% | -15% | 18µM*
O=C1CSc2ccc(C(=O)Nc3cccc(S(=O)(=O)Nc4ccc(Br)cc4)c3)cc2N1 | 8.2µM* | 10µM* | 18µM* | 16µM* | u | 13µM*
Cc1cc(C)c(C(=O)COC(=O)COc2ccc(Cl)c(C)c2)cc1C | x | x | x | x | 33% | x
CC(=O)N1CCN(C(=O)CCc2ccnc(N3CCOCC3)c2)CC1 | x | x | x | x | 15% | x
CCOC(=O)c1cccc(NC(=O)c2cc3sccc3n2Cc2ccc(Cl)cc2)c1 | 18µM* | x | u | x | -15% | x
CC(C)(C)c1ccccc1NC(=S)NC1CCCC1 | u | 3.5µM* | u | 4.5µM* | u | -4%
CCOC(=O)c1[nH]c2cc(OC)c(OC)cc2c1NC(=O)CCN1CCSCC1 | u | -6% | 0% | 0% | 3% | 8%
SMILES | TDP1 cell noCPT | Gal4-VP16 FLuc | TDP1 cell CPT | RORg inh | ALOX12 inh | ELG1 repair inh
O=S(=O)(NC1CCCN(Cc2ccccc2F)C1)c1ccccc1 (stereo not drawn) | x | x | x | x | 14% | x
O=C(COC(=O)C1CCC(=O)N1)Nc1ccccc1OC(F)F (stereo not drawn) | 20% | x | 20% | x | -25% | u
COc1ccc(C(CNCC(O)COc2c(C)ccc(C)c2C)N(C)C)cc1 (stereo not drawn) | 12µM* | 15% | 26µM* | -28% | u | -28%
CCN(CC)C(=O)c1cc2c(s1)CCC(C(=O)Nc1ccc(OC)c(F)c1)C2 (stereo not drawn) | x | x | x | x | 27% | x
CN(C)C(=O)C1C2NC(=S)N(c3ccc(Cl)cc3)C1(C)Oc1ccc(Cl)cc12 (stereo not drawn) | u | u | u | 10µM* | u | 2%
CCc1ccc(CNC(=O)CSc2cc(=O)n(CC)c3ccccc23)cc1 | 8.2µM* | x | 21µM* | x | 2% | x
CCn1c(=O)c2c(cc(C)n2C)n(CC(=O)Nc2c(C)cccc2C)c1=O | x | x | x | x | 56% | x
Cc1ccc(C)c(N2CCN(C(=O)c3ccc4nc(-c5ccco5)c(-c5ccco5)nc4c3)CC2)c1 | 23µM* | -7% | u | 37% | u | u
Cc1ccc(C)c(Cn2nc(-c3cc(C)ccc3C)ccc2=O)c1 | 21µM* | -5% | u | 1% | u | u
CN(C)c1ccc(/C=N\NC(=O)c2cccc3cc[nH]c23)cc1 | 6.5µM* | u | u | 7.9µM* | i | u
COC(=O)N/N=C/c1ccc(-c2ccccc2Cl)o1 | u | -10% | 0% | -4% | u | u
O=C(c1cn[nH]c1-c1ccccc1)N1CC2CC(C1)[C@H]1CCCC(=O)N1C2 (stereo partly drawn) | x | x | x | x | 27% | x
CC(C)(C)OC(=O)CC[C@@H](C(=O)NCCCCCCCCCCC(=O)N1CCN(C(=O)OC(C)(C)C)CC1)n1cc(CCCCCNC(=O)OC(C)(C)C)nn1 | 4.1µM* | x | 5.8µM* | x | -26% | -21%
CCCC(NC(=O)c1ccc(Br)o1)c1nc2ccccc2[nH]1 (stereo not drawn) | u | x | 16µM* | x | 344% | 9%
CCC(=O)N1CCc2cc(Br)cc(S(=O)(=O)NCc3ccccc3)c21 | u | x | -3% | x | -23% | x
Nc1ncnc(Sc2ccccc2)c1[N+](=O)[O-] | -19% | u | -3% | 10µM* | -5% | u
